Results filed as inconclusive are left out. A number with no mark means an inactive call. Activity calls are given as the source filed them. Calls follow the shape of the dose curve; as a rule, active = well fitted curve in the direction sought with a large enough effect; inconclusive = small, poorly fitted or top-dose-only effect, or another doubt; inactive = no such curve, though single readings can be large; an effect the other way counts as inactive or inconclusive.

Experimental findings from PubChem BioAssay (NCATS) are described below.

Assay [1] can be described thus: Primary qHTS for inhibitors of nuclear receptor binding SET domain protein 2 (NSD2) in an isogenic RCH-ACV NSD2 p.E1099K mutant (9B) (AID 1645876).
The nature of assay [2]: Primary qHTS for inhibitors of nuclear receptor binding SET domain protein 2 (NSD2) in an RCH-ACV wild type WT cells (2C) (AID 1645877). Also: potency is read from the fitted curve at half-maximal effect.
% is scaled to controls: 0 for no effect and ±100 for the full control effect.
Also: nearly all actives have a fitted effect of over 70% in size.

As to `CCC[C@@H]1C[C@@H](C(=O)N[C@@H]([C@H]2O[C@H](SC)[C@H](OP(=O)(O)O)[C@@H](O)[C@H]2O)[C@H](C)Cl)N(C)C1`, the Potency entry in assay [1] and in assay [2] was “inactive” each time. `C=C(C)[C@@H]1CC[C@](C)(O)[C@@H](OC(=O)c2ccccc2)C1`: the Potency entry in assay [1] was “inactive”. As to `COC(=O)C1=COC(OC2OC(CO)C(O)C(O)C2O)C2C1CC(OC(=O)C(O)CC(=O)O)C2C` (stereo unspecified), the Potency result in assay [1] and in assay [2] was “inactive” in each case. As to `CCC(C)C(=O)O[C@@H]1[C@@H](O)[C@@H](O[C@H]2O[C@H](CO)[C@@H](O)[C@H](O)[C@H]2O)O[C@H](CO)[C@H]1O` (stereo partly specified), the Potency entry in assay [1] and in assay [2] was “inactive” throughout.

On to `CCC(C)/C=C(C)/C=C/C1=CC2=C(Cl)C(=O)C(C)(OC(C)=O)C(=O)C2=CN1CCCC(=O)O` (stereo unspecified), for which the Potency result in assay [1] is “inactive”.

Turning to `CC(=O)c1c(C)cc(O[C@@H]2O[C@H](CO)[C@@H](O)[C@H](O)[C@H]2O)cc1O`, the Potency entry in assay [1] and in assay [2] was “inactive” each time. On to `CC1CCC2(O1)C(C)(C)CC(O[C@@H]1O[C@H](CO[C@@H]3OC[C@](O)(CO)[C@H]3O)[C@@H](O)[C@H](O)[C@H]1O)CC2(C)O` (stereo partly specified), for which the Potency entry in assay [1] and in assay [2] was “inactive” each time. With `CC(=O)NC(CCC(=O)O)C(=O)NCCc1ccc(O)cc1` (stereo unspecified), the Potency entry in assay [1] was “inactive”. For `CC1(C)CC[C@]2(C(=O)O)CC[C@]3(C)C(=CCC4[C@@]5(C)CC[C@H](O[C@@H]6O[C@H](C(=O)O)[C@@H](O)[C@H](O)[C@H]6O)C(C)(CO)C5CC[C@]43C)C2C1` (stereo partly specified), the Potency result in assay [1] and in assay [2] was “inactive” each time. Take `O=C1NCc2nc3ccccc3c(=O)n2C1Cc1c[nH]c2ccccc12` (stereo unspecified): the Potency entry in assay [1] and in assay [2] was “inactive” throughout. For `NC(=O)c1cccc(-c2cc(O)cc(OC(=O)NC3CCCCC3)c2)c1`, the Potency entry in assay [1] and in assay [2] was “inactive” throughout. For `C[C@H]1[C@H](C)CC[C@]2(C(=O)O[C@@H]3O[C@H](CO)[C@@H](O)[C@H](O)[C@H]3O)CC[C@]3(C(=O)O)C(=CCC4[C@@]5(C)CC[C@H](O[C@@H]6O[C@H](CO)[C@@H](O)[C@H](O)[C@H]6O)C(C)(C)C5CC[C@]43C)[C@H]12` (stereo partly specified), the activity change, negative = viability loss in assay [1] was -7.26% [at 9.23 µM]. The activity change, negative = cell killing in assay [2] was -8.94% [at 9.23 µM]. Take `C[C@@H]1C[C@H]2[C@@H]3CCC4=CC(=O)C=C[C@]4(C)[C@@]3(F)[C@@H](O)C[C@]2(C)[C@@]1(O)C(=O)COP(=O)(O)O`: in assay [1], the Potency entry is “inactive”. In assay [2], the Potency was 91.6 nM (active). In the case of `CC1CCC2(C(=O)OC3OC(COC4OC(CO)C(O)C(O)C4O)C(O)C(O)C3O)CCC3(C)C(=CCC4C5(C)CCC(O)C(C)(C(=O)O)C5CCC43C)C2C1(C)O` (stereo unspecified), the activity change, negative = viability loss in assay [1] is 1.95% [at 9.23 µM]. Moreover, the activity change, negative = cell killing in assay [2] is 2.11% [at 9.23 µM]. Turning to `CC1CCC2C(C)(C)C(O)CCC2(C)C12Cc1c(O)cc3c(c1O2)C(N)=NC3` (stereo unspecified), the Potency result in assay [1] and in assay [2] was “inactive” throughout.

As to `CC(=O)NC(C(=O)OC1CCC(C)(C)C2CC=C3C(=O)OCC3(O)C12C)C(C)C` (stereo unspecified), the Potency result in assay [1] is “inactive”. Turning to `C[C@@H]1C(=O)O[C@H]2CC34[C@H]5C[C@@H](C(C)(C)C)C36[C@@H](OC(=O)[C@@H]6O)OC4(C(=O)O5)[C@]21O` (stereo partly specified), the Potency result in assay [1] and in assay [2] was “inactive” each time. Take `C[C@]1(O)CC[C@@H]2C(C(=O)O)=CO[C@@H](O[C@@H]3O[C@H](COC(=O)c4ccc(O)cc4)[C@@H](O)[C@H](O)[C@H]3O)[C@@H]21`: the Potency entry in assay [1] and in assay [2] was “inactive” in each case. `CC(C)C1=CC2=CCC3[C@](C)(CCC[C@@]3(C)C(=O)O)C2CC1=O` (stereo partly specified): the Potency entry in assay [1] and in assay [2] was “inactive” each time. `CC1(C)O[C@]23C[C@H]1C[C@H](OC(=O)c1ccoc1)[C@]2(C)[C@@H](OC(=O)c1ccoc1)CCC3(C)O` (stereo partly specified): the Potency result in assay [1] and in assay [2] was “inactive” throughout. As to `CC1OC(OC2C(O)C(C(=O)O)OC(OC3CCC4(C)C(CCC5(C)C4C=CC4=C6CC(C)(C)CC(O)C6(C)CCC45C)C3(C)C)C2OC2OCC(O)C(O)C2O)C(O)C(O)C1O` (stereo unspecified), the outcome in assay [1] and in assay [2] was “inactive [at 9.23 µM]” each time. Regarding `COC1=CC(=O)O[C@@H](CCc2ccccc2)[C@@H]1O`, the Potency result in assay [1] and in assay [2] was “inactive” each time. In the case of `CC(=O)O[C@H]1[C@H](C)[C@@H](O)[C@H]2[C@@H]1C=C(C(=O)O)[C@H]1C[C@@H]3[C@H]([C@H]21)[C@H]1C(=O)O[C@@H]2CC[C@@]3(C)O[C@]1(O)[C@@H]2C`, the Potency entry in assay [1] and in assay [2] was “inactive” throughout.

With `CO[C@@]12CC3[C@@H]([C@@H](O)[C@@H](OC(C)=O)C4[C@](C)(COC(C)=O)CCC[C@]34C)[C@@H](C)C1=CC(=O)O2` (stereo partly specified), the Potency entry in assay [1] and in assay [2] was “inactive” each time. For `CC12CC34C=CC(=O)C(C)(CCC(=O)O)C3C(CC1C4)O2` (stereo unspecified), the Potency entry in assay [1] and in assay [2] was “inactive” each time. As for `C=C1CC2(C(=O)O)CC1CCC2C1(C)CCCC2(C)C(=O)OC(O)C21` (stereo unspecified), the Potency entry in assay [1] and in assay [2] was “inactive” each time. With `CC(=O)O[C@@H]1[C@@H](OC(=O)/C=C/c2ccccc2)[C@H](C)O[C@@H](O[C@H]2[C@@H]3C=CO[C@@H](O[C@@H]4O[C@H](CO)[C@@H](O)[C@H](O)[C@H]4O)[C@@H]3[C@@]3(CO)O[C@@H]23)[C@@H]1OC(C)=O`, the Potency entry in assay [1] and in assay [2] was “inactive” throughout.

As to `CC(=O)c1c(O)cc2cccc3c2c1CC(C)(O)O3` (stereo unspecified), the Potency result in assay [1] and in assay [2] was “inactive” each time.

With `COC12CC3C(C(C)C1=CC(=O)O2)C(O)C(OC(C)=O)C1C(C)(C)C(OC(C)=O)CCC31C` (stereo unspecified), the Potency entry in assay [1] and in assay [2] was “inactive” each time. For the compound `COC(=O)C1C(c2ccc(O)cc2)C(C(=O)OC)C1c1ccc(O)cc1` (stereo unspecified), the Potency entry in assay [1] and in assay [2] was “inactive” in each case.
